Results reported in PubChem BioAssay.
The source made the active and inactive calls.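 The calls were made as follows, unless noted: active = inhibition above 20% together with a positive visual image hit; inconclusive = visual image hit but inhibition not above 20%; inactive = no visual image hit.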

Legend:
[1] = inhibitors of TNFa-induced NFkB p65 translocation, primary screen, imaging, HUVEC, MLSMR starter and 10KST1 sets (AID 438); conditions: HUVEC TNFa-induced p65 nuclear translocation; cell count: measured here: nuclei count (cytotoxicity indicator), at 2.08 µM; inhibition: at 2 µM, stronger effect = higher value, 0% TNFa-plus-vehicle, 100% no-TNFa wells;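 also: compound added about 3h40 before a 20 min TNFalpha stimulation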;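 as to inhibition: signal is the nuclear over cytoplasmic p65 intensity ratio per well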
[2] = reduction of polyQ htt aggregates in cells – imaging, exon1htt(103Q)mCFP cells, high-content imaging, primary screen (AID 483;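 active = visual image review flags a hit and inhibition of aggregation exceeds 20%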;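 also: compound exposure lasted 3 days before fixation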;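 as to nuclei count: percent of the per-plate median nuclei count of sample wells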); conditions: exon1htt(103Q)mCFP cell line, aggregate imaging, at 2 µM; inhibition of aggregation: stronger effect = higher value; nuclei count: measured here: cell count, toxicity
[3] = endothelial E-selectin expression blockers – imaging, HUVEC, immunofluorescence, MLSMR starter and 10KST1 sets, primary screen (AID 487;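 active = visually confirmed hit in the image check and inhibition above 20%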;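 as to inhibition: signal is fraction of cell area covered by stained E-selectin grains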;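 as to nuclei count: 100% = median nuclei count of all wells on the same plate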); conditions: HUVEC TNFalpha-induced E-selectin immunofluorescence imaging, at 2 µM; inhibition: stronger effect = higher value; nuclei count: measured here: cell number, toxicity
[4] = target: Voltage-gated potassium channel subunit beta-2 (Rattus norvegicus) (UniProt P62483); assay: inhibitors of rat Kvbeta2 reductase activity – biochemical, NADPH fluorescence, primary screen (AID 622;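 active = fluorescence slope higher than the sample average by over 3 SD, cut at about -0.22 in these data, passing the limit was not always enough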;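 also: slope of raw intensity against log time taken from 70 to 1610 s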); conditions: recombinant KvBeta, 4-cyanobenzaldehyde reduction, at 10 µM, stronger effect = higher value
[5] = target: Voltage-gated potassium channel subunit beta-2 (Rattus norvegicus) (UniProt P62483); assay: enhancers of rat Kvbeta2 NADPH turnover – biochemical, NADPH fluorescence, primary screen (AID 623;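 active = NADPH fluorescence slope more negative than the mean of all samples by about 3 SD, 99.7% confidence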;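 also: fluorescence intensity change per second fitted from 20 to 320 s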); conditions: Recombinant KvBeta, NADPH fluorescence decrease slope, 10 min; at 10 µM; stronger effect = lower value
[6] = target: Alpha-2C adrenergic receptor (Homo sapiens) (UniProt P18825); assay: compounds altering alpha2C-coupled GIRK flux – cell-based, HEK293 alpha2C/GIRK1/2, thallium flux, primary screen (AID 624;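 active = fluorescence slope after compound addition differing from the mean of all screened samples at 99.7% confidence, in either direction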;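 also: slope of fluorescence ratio to pre-addition baseline per second over 15 to 24 s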); conditions: thallium flux BTC fluorescence, at 10 µM, actives lie on both sides
[7] = blockers of RIG-like receptor reporter activation – cell-based, Sendai virus stimulus, luciferase, 10K MLSCN set, TLR/RLR signaling modifier project, primary screen (AID 602276;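 active = inhibition at or above 50% at 10 µM; inactive = inhibition below 50%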;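 also: firefly luciferase from ISG56 promoter only with Renilla not read in this screen; 0% = Sendai virus plus DMSO and 100% = medium plus DMSO without virus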); conditions: HEK293 RL24 IRF3 luciferase reporter, at 10 µM, stronger effect = higher value
[8] = TLR3 IRF3 reporter activation blockers – cell-based, poly I:C stimulus, luciferase, 10K MLSCN set, primary screen (AID 602277;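 active = inhibition of the reporter signal at or above 50%; inactive = inhibition below 50%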); conditions: HEK293-TLR3 RL24 IRF3 luciferase reporter, at 10 µM, stronger effect = higher value

Alpha-2C adrenergic receptor (Homo sapiens), sequence (P18825 whole entry, looked up): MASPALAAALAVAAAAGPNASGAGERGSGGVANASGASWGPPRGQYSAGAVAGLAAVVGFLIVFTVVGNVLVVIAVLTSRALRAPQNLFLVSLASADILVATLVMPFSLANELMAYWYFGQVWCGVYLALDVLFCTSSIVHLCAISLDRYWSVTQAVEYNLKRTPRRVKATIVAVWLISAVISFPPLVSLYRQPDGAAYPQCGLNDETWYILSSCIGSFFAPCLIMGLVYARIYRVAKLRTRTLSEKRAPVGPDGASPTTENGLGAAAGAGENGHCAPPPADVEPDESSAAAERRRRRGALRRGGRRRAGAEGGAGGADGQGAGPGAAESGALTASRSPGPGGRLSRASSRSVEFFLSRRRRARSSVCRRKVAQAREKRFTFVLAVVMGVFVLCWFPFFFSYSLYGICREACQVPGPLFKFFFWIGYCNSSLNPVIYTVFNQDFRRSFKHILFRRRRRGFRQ
Voltage-gated potassium channel subunit beta-2 (Rattus norvegicus), sequence (P62483 whole entry, looked up): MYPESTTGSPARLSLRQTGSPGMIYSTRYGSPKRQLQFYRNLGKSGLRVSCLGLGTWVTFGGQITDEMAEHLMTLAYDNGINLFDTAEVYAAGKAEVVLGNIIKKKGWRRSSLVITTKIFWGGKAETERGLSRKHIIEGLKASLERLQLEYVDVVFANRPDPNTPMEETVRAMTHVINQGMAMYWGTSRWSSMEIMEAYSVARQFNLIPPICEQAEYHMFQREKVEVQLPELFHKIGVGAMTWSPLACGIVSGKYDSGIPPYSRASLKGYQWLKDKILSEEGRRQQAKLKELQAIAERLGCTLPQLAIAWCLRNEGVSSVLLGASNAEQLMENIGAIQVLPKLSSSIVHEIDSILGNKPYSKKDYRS

| Structure (SMILES) | cell count [1] | inhibition [1] | inhibition of aggregation [2] | nuclei count [2] [%] | inhibition [3] | nuclei count [3] [%] | fluorescence slope [4] | NADPH fluorescence slope [5] | slope [6] | inhibition [7] | inhibition [8] |
| --- | --- | --- | --- | --- | --- | --- | --- | --- | --- | --- | --- |
| C=CCOc1ccc(C2/C(=C(\O)c3c(C)[nH]c(C(=O)OC)c3C)C(=O)C(=O)N2CCN(C)C)cc1 (centres undefined) | 462 | 0.5% (inactive) | -6.9% (inactive) | 99.7 | -96.2% (inactive) | 118 | -0.536 (inactive) | -1.1e-05 (inactive) | 0.00355 (inactive) | 13.2% (inactive) | 26.6% (inactive) |
| N/C(=N/O)c1nc(N2CCCC2)nc(N(c2ccccc2)c2ccccc2)n1 | 371 | 0.4% (inactive) | -18.1% (inactive) | 90.7 | -300% (inactive) | 104 | -0.593 (inactive) | -3.2e-05 (inactive) | 0.00592 (inactive) | 13.2% (inactive) | 40.9% (inactive) |
| CC(C)Cn1c(=O)c(C2=NS(=O)(=O)c3ccccc3N2)c(O)c2ccccc21 | 407 | -0.4% (inactive) | 10.3% (inactive) | 93.8 | -61.6% (inactive) | 125 | -0.353 (inactive) | -0.000128 (inactive) | 0.00697 (inactive) | 15.1% (inactive) | 18% (inactive) |
| COc1ccc(NC(=O)CSc2c(C)nn(-c3nnc(C)c(=O)[nH]3)c2C)cc1 | 387 | -4.5% (inactive) | -12.6% (inactive) | 107 | -170% (inactive) | 134 | -0.537 (inactive) | 2e-05 (inactive) | 0.00687 (inactive) | 1.41% (inactive) | 3.06% (inactive) |
| COCCn1c(C)cc(C(=O)COC(=O)CCN2C(=O)c3ccccc3C2=O)c1C | 287 | 3.2% (inactive) | 17.1% (inactive) | 96.8 | -6.1% (inactive) | 97.3 | -0.528 (inactive) | 6.5e-06 (inactive) | 0.00506 (inactive) | 3.96% (inactive) | 4.05% (inactive) |
| O=C(Cn1cc2c(n1)CCCCC2)N1CCc2ccccc21 | 708 | -3.4% (inactive) | 18.5% (inactive) | 103 | -102% (inactive) | 109 | -0.52 (inactive) | -4.3e-05 (inactive) | 0.00739 (inactive) | 7.59% (inactive) | 34.4% (inactive) |
| O=C(COC(=O)c1cncc(Br)c1)NCCC1=CCCCC1 | 555 | -7.6% (inactive) | 6% (inactive) | 107 | -26.8% (inactive) | 116 | -0.338 (inactive) | -3.9e-05 (inactive) | 0.00679 (inactive) | 1.87% (inactive) | 25.9% (inactive) |
| COCCCNC(=O)c1c(N)n(-c2cccc(S(N)(=O)=O)c2)c2nc3ccccc3nc12 | 245 | 7% (inactive) | -15.6% (inactive) | 98.9 | 1.4% (inactive) | 73.3 | -0.0132 (inactive) | 1.8e-09 (inactive) | 0.00575 (inactive) | 10.6% (inactive) | -0.988% (inactive) |
| Cn1c(SCC(=O)O)nnc1C1CCCCC1 | 396 | 1.6% (inactive) | -3.7% (inactive) | 99.2 | -65.8% (inactive) | 105 | -0.515 (inactive) | -8.3e-06 (inactive) | 0.0074 (inactive) | -46.6% (inactive) | -23.7% (inactive) |
| Cn1nnc2cc(C(=O)N3CCCCCC3)ccc21 | 933 | 2.7% (inactive) | -9% (inactive) | 105 | -5.7% (inactive) | 107 | -0.478 (inactive) | -4.7e-05 (inactive) | 0.00659 (inactive) | -1.25% (inactive) | 12.6% (inactive) |
| COc1ccc(OC)c(C(=O)c2coc3ccc(O)c(CN4CCOCC4)c23)c1 | 282 | 2.9% (inactive) | -12.4% (inactive) | 120 | -28.2% (inactive) | 109 | -0.561 (inactive) | -9.1e-06 (inactive) | 0.00423 (inactive) | 6.31% (inactive) | 23% (inactive) |
| CCc1ccccc1OCCCCCNCCO | 459 | 3.9% (inactive) | 28.4% (inactive) | 87.2 | 53% (inactive) | 85.2 | -0.303 (inactive) | -1e-05 (inactive) | 0.00576 (inactive) | 10.8% (inactive) | 31.9% (inactive) |
| CCc1cccc(NC(=O)CCc2nc(-c3cccs3)no2)c1 | 681 | 11.3% (inactive) | -7.6% (inactive) | 106 | 7.6% (inactive) | 114 | -0.531 (inactive) | -2.7e-05 (inactive) | 0.00567 (inactive) | -5.35% (inactive) | 18.5% (inactive) |
| Cc1nc2ccccc2c2c1C(=O)N(CCC1=CCCCC1)C2=O | 410 | 1.6% (inactive) | -3.7% (inactive) | 74.1 | -54.2% (inactive) | 108 | -0.407 (inactive) | -4.4e-05 (inactive) | 0.00396 (inactive) | 11.5% (inactive) | 42.1% (inactive) |
